Assay outcomes: PubChem, Sanford-Burnham Center for Chemical Genomics
Only some compounds are listed: those with a hit (about 4% of all), similar ones and a draw of the others.
KKLEB cytotox: cytotoxicity in KKLEB CF airway cells, primary screen, cytotoxicity control for CF NF-kB inhibitor project, cell-based, uHTS, fluorescence assay plates. 360,000 tested, 0.36% active. activity change (cytotoxicity), % at 5 µM. KKLEB CF airway cells viability, ATPlite luminescence, overnight; stronger effect = lower value; cells stimulated with P. aeruginosa culture filtrate. AID 602141, 2011;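 active means corrected activity change at or below -50% at 5 µM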
TROY signal inh: inhibitors of TROY-driven NF-kB signaling, primary screen, Q293 LMP1-TROYcd cells, NF-kB luciferase, uHTS; inhibition, % at 10 µM; Q293 LMP1-TROYcd NF-kB luciferase reporter, 4 h; 360,000 tested, 0.98% active;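 active means compounds whose plate-normalised and pattern-corrected inhibition of the luciferase reporter signal at the single screening dose is 50% or more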
HIF-2a inh: HIF-2a reporter inhibitors, primary screen, luminescence, 786-0 RCC cells; 360,000 tested, 0.72% active; inhibition, % at 18.8 µM; 786-0 RCC cells HIF-2a reporter, luciferase luminescence, overnight;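 active means inhibition of the luminescence signal of 40% or more relative to plate controls, in a single-dose primary screen at 18.75 µM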
TWEAK-Fn14 inh: inhibitors of TWEAK-Fn14 signaling, primary screen, luciferase reporter cells, uHTS; TWEAK-stimulated Fn14 reporter cells, luciferase luminescence, 8 h; inhibition, % at 10 µM; 360,000 tested, 2% active; AID 1159606, 2016; in the data active means inhibition above about 50%
CF NFkB inh: inhibitors of PAF-induced NF-kB signaling, primary screen, cell-based, GFP fluorescence, uHTS; KKLEB NF-kB-GFP reporter, GFP fluorescence overnight; inhibition, % at 5 µM; 360,000 tested, 0.86% active;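 active means at least 50% inhibition at 5 µM, scaled per plate between neutral and stimulator controls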;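 further: PAF is a Pseudomonas aeruginosa culture filtrate used as stimulus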
Peg3 prom inh-1: Peg3 promoter-driven luciferase inhibitors, primary screen, cell-based, HeLa, luciferase luminescence. HeLa PEG-Prom luciferase reporter, overnight. inhibition, % at 20 µM. 360,000 tested, 1.7% active;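 active means inhibition of at least 50% at 20 µM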
Peg3 prom inh-2: Peg3 promoter reporter inhibitors, retest, confirmation, cell-based, HeLa, luciferase reporter, single concentration. shares compounds with Peg3 prom inh-1. HeLa PEG-Prom luciferase reporter, luminescence, overnight. inhibition, % at 20 µM. 1,300 tested, 84% active;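 active means at 20 µM dose, 40% or more inhibition averaged across four replicates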
Numbers stand for hits; . = inactive; / = no result shown.

SMILES	KKLEB cytotox	TROY signal inh	HIF-2a inh	TWEAK-Fn14 inh	CF NFkB inh	Peg3 prom inh-1	Peg3 prom inh-2
CCOc1ccc(C(=O)OCC(=O)NCc2ccccc2)cc1OCC	.	.	.	.	.	.	/
COC(=O)c1ccccc1-c1ccc(/C=N/Nc2nc(N3CCCC3)nc(N3CCCC3)n2)o1	.	.	.	.	.	52	56
CC(C)(C)c1ccc(CN2N=Nc3ccccc3S2(=O)=O)cc1	.	.	.	.	.	94	55
CCCS(=O)(=O)N1CCC(C(=O)NC2CCCCC2C)CC1 (configuration not stated)	.	.	.	.	.	.	/
CCCCCCN1C=CC(=C2C(=O)c3ccccc3C2=O)C=C1	-58	82	.	97	.	58	43
CC(=O)Nc1cccc(-c2ccnc3c2CC(C)(C(=O)Nc2cccc(OC(F)(F)F)c2)O3)c1 (configuration not stated)	.	.	.	.	.	63	61
CC(C)(C)C(=O)Nc1sc2c(c1C#N)CCC2	.	.	.	.	.	.	/
Cc1ccc(Oc2ccc(NC(=O)Cn3ccsc3=N)cc2)cc1	.	.	.	.	.	53	.
CCCN1CCc2c(sc(NC(=O)c3ccc(S(=O)(=O)N4CCN(C(=O)OCC)CC4)cc3)c2C(N)=O)C1	.	.	.	.	.	65	58
CCN(CC)c1ccc2nc3ccc(N)cc3[n+](-c3ccccc3)c2c1	.	.	.	.	.	89	72
O=C(c1ccccc1)c1ccc(OCCCN2CCCC2)cc1	.	.	.	.	.	.	/
O=C(CSc1nnc(SCc2ccc(Cl)cc2)s1)N/N=C/c1c[nH]c2ccccc12	.	.	.	.	.	.	/
Nc1ccc(O)c2c(=O)cc(-c3ccccc3Cl)oc12	.	.	.	.	.	.	/
CC(C)CC(N)c1csc(Nc2ccc(C(=O)N(C)Cc3ccccc3)cn2)n1 (configuration not stated)	.	.	.	.	.	60	85
CN(C)CCNc1ncnc2c1sc1nc(N3CCCC3)c3c(c12)CC(C)(C)OC3	.	.	.	.	.	57.2	67.5
Cc1cc(C)c2sc(N(CCCN(C)C)C(=O)c3ccc(S(=O)(=O)N4CCCc5ccccc54)cc3)nc2c1	.	.	.	.	.	102	99
CC(=O)Nc1ccc(C(=O)OCC(=O)c2cccc([N+](=O)[O-])c2)cc1	.	.	.	.	.	.	/
Cc1ccccc1C1=NC(C(F)(F)F)(C(F)(F)F)c2c(n(C)c(=O)n(C)c2=O)N1	.	.	.	.	.	.	/
Cc1c(Cl)cccc1NC(=O)CSc1ncnc2c1cnn2CCO	.	.	.	.	.	.	/
CCc1ccc(NC(=O)CSc2nc3ccccc3c(=O)n2CCCN2CCC(C)CC2)cc1	.	.	.	.	.	93	95
COc1ccc(OCC(=O)NC(=S)Nc2ccc(N3CCOCC3)c(Cl)c2)cc1	.	.	.	.	.	.	/
CCN(CC)CCCNC(=S)N(Cc1cccnc1)Cc1cc2cc(C)cc(C)c2[nH]c1=O	.	.	.	.	.	.	/
COc1cc(OC)c(NC(=O)c2ccccc2F)cc1Cl	.	.	.	.	.	.	/
Clc1cccc(Cl)c1COc1ccncc1	.	.	.	.	.	.	/
COc1ccc(-c2nc3c(c(SCC(=O)N4CCOCC4)n2)Cc2c(CO)cnc(C)c2O3)cc1	.	.	.	.	.	53.7	40.2
SMILES	KKLEB cytotox	TROY signal inh	HIF-2a inh	TWEAK-Fn14 inh	CF NFkB inh	Peg3 prom inh-1	Peg3 prom inh-2
COc1ccc(-c2nc3c(c(SCC(=O)Nc4cccc(O)c4)n2)Cc2c(CO)cnc(C)c2O3)cc1	.	.	.	.	.	.	/
N#Cc1ccc(CSc2ccc(S(=O)(=O)N3CCCC3)cn2)cc1	.	.	.	.	.	.	/
CC1=NOC(=O)/C1=C\c1ccc(-c2ccccc2Br)o1	.	68	49	96	58	93	99
COc1ccccc1CN1C[C@@H]2C[C@@H](C3=Cc4cc(Cl)ccc4OC3)N3CCC[C@@]23C1=O	.	.	.	.	.	.	/
CCC(=O)N1CCc2cc(S(=O)(=O)NCCC(=O)N3CCc4ccccc4C3)ccc21	.	.	.	.	.	.	/
O=C(N/N=C\c1c(O)ccc2ccccc12)c1ccc(Cn2cccn2)o1	.	.	.	.	.	53.5	67.0
O=C(c1ccoc1)N1CCN(c2cc(-c3ccccc3)nc3cc(-c4ccccc4)nn23)CC1	.	.	.	.	.	68.4	70.0
Cc1ccc(S(=O)(=O)N2CCN(C(=O)c3n[nH]c4ccccc34)CC2)cc1	.	.	.	.	.	.	/
CCCCCCCCCC[N+](C)(C)CC/C=C1/c2ccccc2Sc2ccc(Cl)cc21	.	.	49	.	.	108	100
CC(=O)Oc1ccc(C(=O)Nc2cc(NC(=O)c3ccc(OC(C)=O)cc3)cc(C(=O)NC(C)(C)C)c2)cc1	.	.	.	.	.	.	/
O=C1OCCC1Sc1nnc(-c2ccc(Cl)cc2Cl)o1 (configuration not stated)	.	52	76	83	.	71	63
Cc1ccc2c(c1)COc1c3ccc(C(=O)O)cc3nn1-2	.	.	83	81	.	89	.
CCOc1ccc2c(ccc(/C=C/c3cc(C)c4cccnc4c3O)[n+]2C)c1	.	.	.	.	.	101	84
COc1ccc(-c2cc(C(=O)N(C)Cc3ccccc3F)c3ccccc3n2)cc1OC	.	.	.	.	.	61	60
O=C1N[C@@H](c2ccccc2)COC(=O)[C@@H](Cc2ccc(F)cc2)CC/C=C/C[C@H]1CC(=O)N(CCO)Cc1ccccc1	.	.	.	.	.	52	47
Nn1c(SCC(=O)Nc2ccccc2Oc2ccccc2)nnc1C1CC1	.	.	.	.	.	.	/
COc1ccc(CNC(=O)[C@@H]2CC=C[C@@H]3CCN(Cc4ccc(Cl)c(Cl)c4)C(=O)[C@@H]32)cc1	.	.	.	.	.	.	/
